Source: the OligoGym collection

target: CDH24; assay: pooled miR-30 sensor sort-seq; sequence = guide strand; conditions: shRNA
Note: reference of the scale not given here.

Sequence | sensor-assay potency score (higher = more potent)
TTGTCCTGGACAGTAAAGTTGG | -0.744
ATCCAGAACAGTGTACACCAGC | -0.986
TTCCTCAATGACAAAGAACTGG | -0.774
TCATCAATCACAAATACGGTGC | -0.0927
TAGGCTGGGTCAATGAGCGTGT | -0.193
TGCAAGTCTGTGCTGATGCTGA | -0.691
TTCATCTCTGTCCAGGGCCCGG | -1.68
TTCGAGTCCGCAGCAGAGCAGG | -1.36
TTCTATGGGAACCAAGTAGGGG | -0.879
TGGATTGTCGTTGATGTCTTGC | -0.503
TCGTTGACATCGCTGAGCGTGA | -0.691
TAGAGAAGCAACGCTCCGGATC | -0.845

target: CDH2; assay: as above; conditions: shRNA

Sequence | sensor-assay potency score (higher = more potent)
TAGTCAAACACTAACAGGGAGT | -0.885
TTTGTTTCAAAGTCGATTGGTT | 0.586
TATTATCTCTTACATCATCTTC | -0.354
TTTCTCGATCAAGTCCAGCTGC | -0.018
TTTTTATCTCTATCAGACCTGA | -0.29
TTCATAGTCAAACACTAACAGG | -1.55
TTTCTCTTAATAGTCACTGGAG | -0.274
TATCTCTTACATCATCTTCTGG | -0.0628
TTGTACTTGTCCAAAAACCAAG | -1.35
TTGCTGCATATATCGATCTGGG | -0.846
TTGATGACAATGTCAATGGGGT | 0.314
TTGATTGTAAACATGTTGGGTG | 0.885
ATAACTGTAACAGACACGGTTG | -0.196
